In the library only some 1.4% were active in any assay of this set; here they are far more common.
Vif-A3G inh – blocks the Vif interaction with human APOBEC3G | Q9HC16 | HeLa A3G-eYFP + Vif (tagged APOBEC3G with the HIV-1 protein that degrades it), YFP fluorescence, overnight | Potency, µM (top dose mostly 46.1 µM), inactives show at the highest dose activity, negative = active, hits mostly inhibitors | hit rate 0.076% among 410,000; note: potency is the fitted concentration of half-maximal effect; % is set by controls: 0 for no effect and ±100 for the full control effect; nearly all actives have a fitted effect of over 60% in size
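Read-out is eYFP fluorescence (Ex 488/Em 500-530) from Vif-expressing HeLa A3G-eYFP cells; more signal means A3G escaped Vif-mediated degradation. Cells plated overnight, compound pinned in, incubated overnight at 37 deg C.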
Akt phos inh – inhibitors of Akt phosphorylation; Neuro2A IGF-stimulated pAkt S473 HTRF, 20 min; hits give low values; activity change, % for hits at 50 µM; hit rate 0.32% among 360,000; in the data active = activity change below about -80%; inconclusive = mostly about -51% to -80%; note: % is set by controls: 0 for no effect and ±100 for the full control effect
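Neuro2A cells in DMEM with 0.5% FBS, overnight at 37 deg C, given compound at single 50 µM final, then IGF (6 nM final) for 20 min at 37 deg C. Lysed; phospho-Akt Ser473 by HTRF after 24 h, 665/615 ratio.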
PTAP TSG101 blk – blocks PTAP/TSG101 interaction to inhibit HIV-1 budding. Potency, µM (titrated, usually from 115 µM), for inactives: top-dose activity change, negative = inhibition, actives largely listed as inhibitors. Q99816. 340,000 tested, under 10 active. Fluorescence polarization, FITC-PTAP peptide / Tsg101 binding; active = well fitted inhibition curve with a large enough effect in the main read-out, with a control signal flat, not every such curve was filed as active; inconclusive = small, poorly fitted or top-dose-only effect, or effect the other way, or a change in a side signal; inactive = no such curve, though single readings can be large or run the other way; note: potency is the fitted concentration of half-maximal effect; % of control where 0% means no effect
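FP read-out: FITC-PTAP peptide, 50 nM final, binding Tsg101 binding domain, 10 uM final; 20 min, r.t.; 10 mM HEPES pH 7.5, 0.15 M NaCl, 0.01% Tween 20, 3 mM EDTA, 0.1 mM TCEP.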
Vif-APOBEC3F blk – blocks the Vif interaction with APOBEC3F | Potency, µM (titrated, usually from 46.1 µM), for the others: at the top dose activity, negative = active | AID 602313 | HeLa A3F-eYFP + Vif (tagged APOBEC3F with the HIV-1 protein that degrades it), YFP fluorescence increase | hit rate 0.2% among 390,000; note: potency is the fitted concentration of half-maximal effect; % of control where 0% means no effect; nearly all actives have a fitted effect of over 65% in size
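Fluorescence increase (Ex 488/Em 500-530) after overnight compound treatment at 37 deg C flags inhibition of Vif-driven A3F-eYFP loss in stable HeLa A3F-eYFP/Vif cells seeded overnight beforehand.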
ASM inhibitor – inhibitors of human secretory acid sphingomyelinase | placental ASM, HMU-PC fluorogenic substrate, 60 min | Potency, µM (highest dose often 57.5 µM), for inactives: top-dose activity change, negative = inhibition, hits mostly inhibitors | AID 504937 | hit rate 0.006% among 340,000 | P17405; note: potency is the fitted concentration of half-maximal effect
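Fluorogenic HMU-PC substrate (9 uM final) is turned over by placental ASM in 60 min at 37 C after a 10 min compound preincubation. Reaction ended by alkaline stop (pH 10), with fluorescence read at 386/447 nm.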
ALOX12 inh – ALOX12 (human) lipoxygenase inhibition | hit rate 1.1% among 580,000 | Potency, µM (series often up to 108 µM), without a hit: at the highest dose activity change, negative = inhibition, hits mostly inhibitors | P18054 | purified 12hLO, xylenol orange hydroperoxide absorbance; note: potency is the fitted concentration of half-maximal effect; % is set by controls: 0 for no effect and ±100 for the full control effect
Target sequence (P18054 whole entry, looked up): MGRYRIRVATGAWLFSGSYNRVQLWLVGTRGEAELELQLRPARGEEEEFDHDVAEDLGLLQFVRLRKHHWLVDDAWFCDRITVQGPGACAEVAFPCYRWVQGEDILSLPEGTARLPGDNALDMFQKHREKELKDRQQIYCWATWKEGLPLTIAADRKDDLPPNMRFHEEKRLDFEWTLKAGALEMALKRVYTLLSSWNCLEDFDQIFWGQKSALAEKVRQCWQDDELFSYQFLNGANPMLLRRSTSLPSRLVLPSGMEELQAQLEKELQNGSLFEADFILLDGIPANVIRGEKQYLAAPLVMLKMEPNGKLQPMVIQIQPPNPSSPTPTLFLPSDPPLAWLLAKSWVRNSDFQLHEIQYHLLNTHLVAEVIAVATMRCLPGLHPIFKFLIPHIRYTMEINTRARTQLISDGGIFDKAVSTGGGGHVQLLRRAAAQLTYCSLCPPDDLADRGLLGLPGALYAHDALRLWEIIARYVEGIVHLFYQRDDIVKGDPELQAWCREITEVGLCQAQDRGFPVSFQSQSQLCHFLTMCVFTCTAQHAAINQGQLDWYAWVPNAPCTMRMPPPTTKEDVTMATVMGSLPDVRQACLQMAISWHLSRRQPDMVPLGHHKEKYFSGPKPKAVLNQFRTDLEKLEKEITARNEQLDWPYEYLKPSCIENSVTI
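Purified human 12hLO (150 nM final) in 25 mM Hepes, 0.01% Triton X-100, pH 7.0 was preincubated 15 min at room temperature with compound. Then 40 uM arachidonic acid was added, 30 min. Hydroperoxide was read by Fe-XO absorbance ratio 573/405 nm.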
Active calls of the source: *; i = inactive; ? = inconclusive; . = no result shown. Unless noted, calls come from the whole dose curve; as a rule, active = well fitted curve in the direction sought with a large enough effect; inconclusive = small, poorly fitted or top-dose-only effect, or another doubt; inactive = no such curve, though single readings can be large; an effect the other way counts as inactive or inconclusive.

SMILES | Vif-A3G inh | Akt phos inh | PTAP TSG101 blk | Vif-APOBEC3F blk | ASM inhibitor | ALOX12 inh
CCOCCSc1nc2c(c(=O)[nH]c(=O)n2C)n1CCCc1ccccc1 | 0% | -114%* | 4% | 5% | 1% | -11%
COc1cccc(NC(=O)C(C)Sc2nncn2-c2ccccc2)c1 (stereo not drawn) | . | . | . | . | . | 7%
Cc1ccc(-n2c(C)cc(/C=N/NC(=O)c3ccncc3)c2C)cc1 | 4% | i | -12% | -6% | -2% | ?
CCOC(=O)c1c(NC(=O)Cn2nnc(-c3ccccc3)n2)sc(CC)c1C | . | . | . | . | . | 13µM*
O=C(COc1ccc(Cl)cc1)N1C[C@@H](CO)[C@H](c2ccccn2)C1 | . | . | . | . | . | -4%
Cc1cccc(C(=O)Nc2nn3c(-c4cccc(C)c4)nnc3s2)c1 | . | . | . | . | . | 18%
CCOC(=O)c1c(Nc2ccc(Cl)cc2)sc(/C=C2\C=Nc3ccccc32)c1O | -18% | i | 11% | 7.1µM* | -7% | 12%
Cc1[nH]c2ccccc2c1C(=O)CSc1nnnn1CC(C)C | . | . | . | . | . | 0%
Oc1ccc(C(=S)N2CCN(c3cccc(Cl)c3)CC2)cc1 | ? | i | -2% | -11% | -5% | ?
Cc1ccc(-n2c(-c3nn(C)c(C)c3Cl)n[nH]c2=S)cc1 | -6% | i | -4% | -11% | 0% | 32µM*
Cc1cccc(NC(=O)CCc2nc3sc4c(c3c(=O)[nH]2)CCCC4)n1 | 0% | i | 0% | -13% | -1% | ?
CCC(=O)N1N=C(c2ccc(F)cc2)CC1c1ccc2nccnc2c1 (stereo not drawn) | . | . | . | . | . | -25%
CCn1c(-c2csc(C(C)C)c2)n[nH]c1=S | -18% | i | -4% | 0% | 6% | ?
COc1cccc(/C=N/n2nnnc2N)c1OCc1ccccc1Cl | 1% | i | -3% | -9% | 0% | 0%
CC(=O)C1=C(O)C(=O)N(c2ccc(Br)cn2)C1c1ccccc1[N+](=O)[O-] (stereo not drawn) | -11% | i | -13% | 14% | -3% | ?
Cc1ccc2c(c1)C1NC(=S)NC(C)(O2)C1C(=O)Nc1ccc(Cl)cc1 (stereo not drawn) | -7% | i | 5% | -2% | . | 28µM*
COCCn1c(CCc2ccccc2)n[nH]c1=S | 0% | i | -4% | 3% | -1% | -18%
S=C(Nc1cccc2ccccc12)NN1CCCCCC1 | 0% | i | -1% | 22µM* | -2% | ?
CC(=O)NC1(C)CCN(Cc2cccc(Oc3ccccc3)c2)CC1 | . | . | . | . | . | 16µM*
Cc1cc(C)cc(C(=O)NC(=S)Nc2ccc3c(c2)OCCO3)c1 | 0% | i | -3% | ? | -2% | 6.3µM*
CCCCOc1ccc(CNC(=S)N/N=C/c2ccc(OC)c(OC)c2)cc1 | -2% | i | -6% | 1% | ? | 28µM*
O=C(CCCn1c(SCC(=O)c2ccc(O)c(O)c2)nc2ccccc2c1=O)NCC1CCCO1 (stereo not drawn) | -6% | i | -7% | -4% | -1% | 1.8µM*
O=c1c2c(nc3cc(-c4ccccc4Cl)[nH]n13)CCS2 | -7% | i | 1% | 16% | 6% | 40µM*
COc1cc(/C=C2/CCC/C(=C\c3cc(O)c(OC)c(Cl)c3)C2=O)cc(Cl)c1O | ? | i | -12% | 6.3µM* | -13% | 4%
O=C(O)c1ccc(N/N=C/c2ccc(F)c(F)c2)cc1 | -8% | i | 2% | -15% | -3% | ?
SMILES | Vif-A3G inh | Akt phos inh | PTAP TSG101 blk | Vif-APOBEC3F blk | ASM inhibitor | ALOX12 inh
COc1ccc(CNC(=O)C(C#N)c2nc3ccccc3nc2N2CCN(C)CC2)cc1 (stereo not drawn) | 2% | i | 1% | -6% | -8% | -25%
COc1ccc(C2=NN(C(=O)c3cccs3)C(c3ccc4nccnc4c3)C2)cc1OC (stereo not drawn) | . | . | . | . | . | 1%
COc1ccc(NC(=O)Nc2sc(NS(=O)(=O)c3ccccc3)nc2C)cc1 | 1% | i | -7% | -1% | -2% | 22µM*
Cc1nc(S(=O)(=O)N2CCC(C(=O)N3CCN(c4ccc(Cl)cc4)CC3)CC2)cn1C | . | . | . | . | . | -25%
Clc1ccc(N2CCN(Cc3ccc(Br)o3)CC2)cc1 | -5% | i | -3% | -3% | 1% | 0.89µM*
O=C(Nc1ccc(C(F)(F)F)oc1=O)c1ccccc1 | . | . | . | . | . | -28%
CC(C)c1ccccc1NC(=O)c1ccccc1NC(=O)C1CCCCC1 | 2% | i | -4% | 2% | -1% | -5%

Source: PubChem
